Results reported in PubChem BioAssay.
Unmarked numbers belong to inactive results. How the calls were made is not given here.

Biological target: Pantothenate synthetase (Mycobacterium tuberculosis (strain ATCC 25618 / H37Rv)) (UniProt P9WIL5)
Test: Coupled enzyme confirmation of inhibitors against recombinant Mtb PanC (AID 375);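 further: 0% = full reaction with vehicle and 100% = no enzyme background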
Conditions: coupled enzyme assay; at 10 µM, stronger effect = higher value

Chain of Pantothenate synthetase (Mycobacterium tuberculosis (strain ATCC 25618 / H37Rv)) (P9WIL5 whole entry, looked up): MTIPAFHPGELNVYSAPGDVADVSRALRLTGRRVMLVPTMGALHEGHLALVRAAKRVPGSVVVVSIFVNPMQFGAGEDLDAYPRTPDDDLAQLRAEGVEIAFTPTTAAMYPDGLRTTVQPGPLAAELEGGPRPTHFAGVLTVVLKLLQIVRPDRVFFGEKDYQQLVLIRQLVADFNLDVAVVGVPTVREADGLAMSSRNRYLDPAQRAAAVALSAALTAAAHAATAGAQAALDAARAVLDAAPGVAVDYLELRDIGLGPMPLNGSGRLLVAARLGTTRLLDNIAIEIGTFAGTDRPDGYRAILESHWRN

Structure (SMILES)	inhibition
COCCN1CCN(c2c(C)c(C)nc3cc(-c4cccc(OC)c4)nn23)CC1	0%
CCOC(=O)c1sc(NS(=O)(=O)c2ccc(NC(C)=O)cc2)nc1C	0%
CC1CCN(c2nc3c(c(=O)n(C)c(=O)n3C)n2Cc2ccccc2)CC1	0%
